In PubChem BioAssay (NCI):
About 83,000 compounds went through this panel and 20% of them were active in at least one assay; those are over-represented in the sample as a whole.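 Note: values are percent growth. 100 is the growth of untreated cells, values between 100 and 0 indicate rising inhibition; between -100 and 0 indicates cell death.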 Unmarked numbers belong to inactive results. Calls of active or inactive are those of the source. The calls were made as follows: active = growth percent below 10; inactive = the rest.

What was measured:
Assay in all cases: NCI-60 one-dose screen, 48 h (100 = growth as untreated, 0 = no growth, -100 = all killed)
Conditions in all cases: 10 µM unless noted
NCI-H23 lung = test system: NCI-H23 lung
NCI-H226 lung = test system: NCI-H226 lung
NCI-H322M lung = test system: NCI-H322M lung
HOP-62 NSCLC = test system: HOP-62 NSCLC
NCI-H460 lung = test system: NCI-H460 lung
HOP-92 NSCLC = test system: HOP-92 NSCLC
NCI-H522 lung = test system: NCI-H522 lung
A549/ATCC NSCLC = test system: A549/ATCC NSCLC
786-0 renal = test system: 786-0 renal
COLO 205 colon = test system: COLO 205 colon

Row | Structure (SMILES) | growth (NCI-H23 lung) | growth (NCI-H226 lung) | growth (NCI-H322M lung) | growth (HOP-62 NSCLC) | growth (NCI-H460 lung) | growth (HOP-92 NSCLC) | growth (NCI-H522 lung) | growth (A549/ATCC NSCLC) | growth (786-0 renal) | growth (COLO 205 colon)
1 | COc1ncc(-c2ccc3nc(N)n(-c4ccccc4C(F)(F)F)c(=O)c3c2)cc1S(=O)(=O)Nc1ccc(F)cc1F | 30.6% | 88.9% | -11.6% (active) | 82.4% | 28.1% | 25.3% | 46.8% | 29% | 33.7% | -66.2% (active)
2 | CCCCCCCCCCCCNC(=S)N/N=C/c1ccccc1O | 60.9% | 69.2% | 83.5% | 74% | 49.6% | 84.2% | 78.1% | 95.6% | 89.5% | 33.1%
3 | COc1ccc(C2=C(c3cn(C)c4ccccc34)C(=O)OC2)cc1OC | 54.6% | 70.3% | 65.5% | 31.5% | 29.6% | 16.4% | 13.3% | 42.3% | 41.2% | 12.6%
4 | COc1ccc(-c2cc(-c3ccc(Cl)cc3)nc(NCCCCNc3ccnc4cc(Cl)ccc34)n2)cc1 | 86.4% | 75% | 94.4% | 78.1% | 89.7% | 46.2% | 80% | 91.8% | 73.5% | 30.4%
5 | CC(C)c1ccc(C(=O)Nc2sc3c(c2C#N)CCC(=O)C3)cc1 | -5.74% (active) | 50.5% | 71.9% | 36.9% | 3.31% (active) | -52.2% (active) | -36.7% (active) | 15% | 8.77% (active) | -36.5% (active)
6 | c1coc2occoc=2o1 | 104% | 97.2% | 110% | 94.7% | 113% | 85.8% | 91.7% | 97% | 102% | 122%
7 | O=C(NCCCCCCCNC(=O)OCc1ccc2c(Cl)cc(Cl)c(O)c2n1)OCc1ccc2c(Cl)cc(Cl)c(O)c2n1 | -52.3% (active) | -50.3% (active) | 31% | -56.8% (active) | -31.3% (active) | -75% (active) | -55.6% (active) | -68.7% (active) | -62.7% (active) | -75.9% (active)
8 | c1ccc(-c2n[nH]c(-c3ccccn3)n2)nc1 | 102% | 118% | 121% | 104% | 106% | 94% | 96.8% | 105% | 97% | 143%
9 | O=c1c2c3c(sc2n2cnnc2n1Cc1ccccc1)CCCC3 | 100% | 85% | 104% | 119% | 97.7% | 89.8% | 79.2% | 91.7% | 100% | 83.3%
10 | N#Cc1c(Cl)nc(SCC2CO2)nc1-c1ccccc1 (stereo not given) | 101% | 114% | 105% | 92.8% | 101% | 89.8% | 101% | 124% | 99.5% | 131%
11 | CCOc1ccc(S(=O)(=O)Nc2ccc3c(c2)N(S(=O)(=O)CC)CCC3)cc1 | 87.5% | 87% | 86.8% | 69.9% | 52.6% | 86.1% | 68.4% | 84.3% | 96% | 62.6%
12 | Brc1ccc2c(c1)CN(C1CCCCC1)CO2 | 96.9% | 91.3% | 124% | 100% | 102% | 89.3% | 108% | 110% | 117% | 116%
13 | C=C(C)[C@@H]1CC[C@]2(COCCC#N)CC[C@]3(C)[C@H](CC[C@@H]4[C@@](C)(CCCNCCC#N)[C@H](C(=C)C)CC[C@]43C)[C@@H]12 | 29% [100 µM] | 42.6% [100 µM] | 72.2% [100 µM] | 77.8% [100 µM] | 9.8% [100 µM] (active) | -14.6% [100 µM] (active) | -6.77% [100 µM] (active) | 50.4% [100 µM] | 16.1% [100 µM] | 11.3% [100 µM]
14 | O=C(Nc1ccc(Cl)c(C(F)(F)F)c1)Nc1ccc(-c2cccnc2)cc1N1CCC(CO)CC1 | 38.4% | 53.4% | 54.8% | 47.5% | 18.5% | 34.5% | 20.2% | 22.2% | 15.6% | -26.6% (active)
15 | C=C(C)[C@@H]1CC[C@]2(COCCCN)CC[C@]3(C)[C@H](CC[C@@H]4[C@@](C)(CCCNCCCN)[C@H](C(=C)C)CC[C@]43C)[C@@H]12 | -53.5% [100 µM] (active) | -41.6% [100 µM] (active) | -76.2% [100 µM] (active) | -47.7% [100 µM] (active) | -74.7% [100 µM] (active) | -69.5% [100 µM] (active) | -49.8% [100 µM] (active) | -55.7% [100 µM] (active) | -49.7% [100 µM] (active) | -50.3% [100 µM] (active)
16 | O=C(COc1cccc(/C=C2\Oc3ccccc3C2=O)c1)c1ccc([N+](=O)[O-])cc1 | 79.9% | 85.8% | 115% | 103% | 95.7% | 78.1% | 57% | 90% | 102% | 107%
17 | COc1ccc(-c2cc(-c3ccc(Cl)cc3)nc(SCCCCCCC(=O)NO)n2)cc1 | 8.94% (active) | 19.7% | 39.5% | 7.61% (active) | 14.9% | 23.7% | 10.4% | 13% | 27.4% | 35.6%
18 | O=c1[nH]c(CN2CCN(c3cccc(Cl)c3)CC2)nc2cc(Cl)ccc12 | 84.9% | 87.6% | 113% | 89.7% | 104% | 105% | 66.6% | 88.9% | 90% | 106%
19 | O=C1CC(C(F)(F)F)Cc2nc3ccc(Br)cc3cc21 (stereo not given) | 83.3% | 87.6% | 78.2% | 87.1% | 87.8% | 85.8% | 84.8% | 91.8% | 96.4% | 100%
20 | NS(=O)(=O)c1ccc(CCN2C(=O)/C(=C\c3ccccc3)C=C2c2ccc(Cl)cc2)cc1 | 104% | 102% | 89.8% | 95.5% | 99.3% | 76.3% | 91.8% | 99.1% | 96.4% | 115%
21 | Nc1nc(SCc2cccc([N+](=O)[O-])c2)c2[nH]cnc2n1 | 102% | 90% | 91.2% | 94.6% | 108% | 100% | 81.1% | 97.2% | 98.1% | 114%
22 | CC(C)C1=NOC(=O)C1=Cc1cn(-c2ccccc2)nc1-c1ccc(Br)cc1 | 85.8% | 93.7% | 90.5% | 91.3% | 83.5% | 83.1% | 86% | 98.2% | 82.9% | 97.8%
23 | C=C(C)[C@@H]1CC[C@]2(C(N)=O)CC[C@]3(C)[C@H](CC[C@@H]4[C@@]5(C)CC[C@H](O)C(C)(C)[C@@H]5CC[C@]43C)[C@@H]12 | -27.1% [100 µM] (active) | -50.5% [100 µM] (active) | -58.9% [100 µM] (active) | -72.2% [100 µM] (active) | -37.5% [100 µM] (active) | -62.8% [100 µM] (active) | -53.8% [100 µM] (active) | -69.3% [100 µM] (active) | -72.2% [100 µM] (active) | -66.2% [100 µM] (active)
24 | COC(=O)C(=Cc1ccccc1[N+](=O)[O-])C(=O)OC | 38.8% | 97.6% | 54.9% | 104% | 41.2% | 16.5% | -3.3% (active) | 44.2% | 41.3% | 38%
25 | Cc1cccc(C[C@H](NC(=O)Nc2ccc(C)cc2F)C(=O)N[C@@H]2C(=O)N3C[C@H](O)C[C@H]3C(=O)N3CCN(C)C[C@H]3C(=O)N[C@@H](C)C(=O)N3C[C@H](C)C[C@H]3C(=O)O[C@H]2C)c1 | 38.1% | 53.9% | 73.3% | 57.9% | 42.5% | 38.9% | 38% | 43.5% | 84.2% | 12.4%
